Source: PubChem BioAssay AID1259336 (Sattelle Laboratory, UCL Respiratory, Division of Medicine, …, 2017)
Active and inactive are the calls of the source. No stated cut-off is given here; in the data, active means log2 fold change growth below about -1.8; inactive means the rest.

Assay: C. elegans growth inhibition, whole organism, log2 fold change (AID 1259336);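 further: growth scored by imaging after five days at 20 °C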
Settings: anthelmintic screen, stronger effect = lower value

SMILES | log2 fold change growth
CCc1ccc(S(=O)(=O)Nc2cc(CN3CCN(CCC(C)C)CC3)ccc2C)cc1 | 0.554 (inactive)
CN1CCN(c2cc(-c3ccc(F)cc3)nc(-c3ccncc3)n2)CC1 | -1.96 (active)
Cc1cc(NC(=O)c2ccc(S(=O)(=O)N(Cc3ccccc3)C(C)C)cc2)no1 | -0.0868 (inactive)
CN1CCN(S(=O)(=O)c2ccc(-c3ccc4c(Nc5ccc6n[nH]nc6c5)ccnc4c3)cc2)CC1 | -0.667 (inactive)
c1coc(CNc2nc(N3CCCCC3)nc3ccccc23)c1 | -0.141 (inactive)
COc1cc(C2=NCCN2)ccc1-n1cc(-c2cccc(C3=NCCN3)c2)nn1 | -0.901 (inactive)
Cc1nc(-c2ccccn2)nc(NCCc2ccc(S(C)(=O)=O)cc2)c1Cl | -0.702 (inactive)
CCC(=O)Nc1ccccc1C(=O)Nc1ccccn1 | 0.194 (inactive)
O=C(Nc1ccnc(-c2cccnc2)n1)c1cc(C(F)(F)F)cc(C(F)(F)F)c1 | 0.327 (inactive)
FC(F)(F)c1cnc(Sc2nnc(-c3ccncc3)o2)c(Cl)c1 | -0.0782 (inactive)
C[C@H]1c2cccc(O)c2C(O)=C2C(=O)[C@]3(O)C(O)=C(C(N)=O)C(=O)[C@@H](N(C)C)[C@@H]3[C@@H](O)[C@@H]21 | 0.805 (inactive)
C[C@H]1CCCCN1C(=O)NCCc1coc(-c2ccc(F)cc2)n1 | 0.0232 (inactive)
CCOC(=O)c1c(NC(=O)c2c(F)c(F)c(F)c(F)c2F)sc(C(N)=O)c1C | 0.119 (inactive)
O=C(NC1CC1)c1ccc(N2CCOc3ccc(Cl)cc32)s1 | -0.614 (inactive)
O=C(OCc1ccccc1)N1CCC(c2cc(-c3ccncc3)c(-c3ccc(F)cc3)[nH]2)CC1 | -0.374 (inactive)
c1cncc(NCc2ccc(-c3cc4ccncc4cc3OC3CCNCC3)s2)c1 | 0.376 (inactive)
C[C@H]1COc2c(N3CCN(C)CC3)c(F)cc3c(=O)c(C(=O)O)cn1c23 | 0.473 (inactive)
COc1ccc(N(CCc2cccc(C)n2)C(=O)C2CCCCC2)cc1 | -0.0192 (inactive)
Cc1cc(Cl)ccc1NC(=O)CCc1ccc(S(=O)(=O)NCC(C)C)cc1 | -0.221 (inactive)

SMILES | log2 fold change growth
CC(C)[C@@H](C(=O)Nc1ccc(S(=O)(=O)N(C)C)cc1)c1ccc(Cl)cc1 | -5.06 (active)
COc1cccc(-n2nnnc2S(=O)(=O)Cc2ccccc2)c1 | 0.034 (inactive)
O=C(NC1CC1)c1ccc(N2CCC(Cc3ccccc3)CC2)nc1 | 0.0189 (inactive)
CC(C)(C(=O)Nc1ccc(F)cc1)n1cc(-c2ccccc2F)cn1 | 0.0447 (inactive)
CO[C@H]1/C=C/O[C@@]2(C)Oc3c(C)c(O)c4c(O)c(c(/C=N/N5CCN(C)CC5)c(O)c4c3C2=O)NC(=O)/C(C)=C\C=C[C@H](C)[C@H](O)[C@@H](C)[C@@H](O)[C@@H](C)[C@H](OC(C)=O)[C@@H]1C | 0.729 (inactive)
Cc1[nH]c2cc(F)cc(F)c2c(=O)c1-c1ccc(Oc2ccc(OC(F)(F)F)cc2)cc1 | -0.247 (inactive)
CNC(=O)[C@@H]1Cc2ccccc2N1C(=O)Cc1ccc(F)cc1 | 0.145 (inactive)
Clc1cccc([C@H](c2ccc(CN3CCNCC3)cc2)n2ccnc2)c1 | -0.356 (inactive)
CS(=O)(=O)Cc1nc2ccccc2oc1=O | -0.133 (inactive)
CC(C)n1ncc2c(C(=O)NC[C@@H](c3cccs3)N3CCOCC3)cc(-c3ccccc3)nc21 | -2.7 (active)
CC(=O)N1CCN(c2ccc(Oc3ccc(Cl)cc3O)cc2)CC1 | 0.423 (inactive)
CC1=NN(c2nc3ccccc3s2)C(=O)[C@H]1Cc1cccc2ccccc12 | -0.647 (inactive)
CC(=O)Oc1ccccc1C(=O)Nc1ncc([N+](=O)[O-])s1 | 0.253 (inactive)
Cc1ccc2nc(C)c(-c3ccn(Cc4ccccc4)n3)n2c1 | 0.192 (inactive)
Cc1nnc(NC(=O)c2cn(-c3ccccc3)nc2-c2ccccc2C)o1 | -0.302 (inactive)
CCCS(=O)(=O)N1CCC(CO)(Cc2ccccc2C(F)(F)F)CC1 | 0.357 (inactive)
COC(=O)c1ccc(F)cc1NS(=O)(=O)c1cccc(-c2cnn(Cc3ccccc3)c2)c1 | -0.413 (inactive)
COc1ccc(-c2nc(-c3cccc(NC(=O)Cc4ccc(F)cc4)c3)no2)cc1OC | -0.107 (inactive)
O=C(c1ccc(NCCO)cc1)C1C[C@H]1c1ccc(Cl)cc1 (stereo partly drawn) | -0.319 (inactive)
